According to the OligoGym collection:

What follows are sequences tested against KRTAP13-2 (assay: pooled miR-30 sensor sort-seq; sequence = guide strand). Details: shRNA.
Also: reference of the scale not given here.

In order of rising sensor-assay potency score (higher = more potent):
1. TCCACATAGGACGTCTGGCAGC  -2.1
2. AGGTAGTCACCACAGGAGCGGG  -1.51
3. TGGTCTGTAACAAGGAGACTGG  -0.828
4. TAACCCAGGGATCTGACACCAC  -0.823
5. TAGGCTGGTCTGTAACAAGGAG  -0.634
6. TCGTCTTGCAAGGACTGCAGAG  -0.616
7. ACAGCTTCCATAACCCAGGGAT  -0.532
8. TAGAGACCCAGAGTAAGTCGTC  0.623

The sequences below were run against KRTAP4-5 in the same assay as above. Details: shRNA.

In order of rising sensor-assay potency score (higher = more potent):
1. TGGTCTGGCAGCAGCAGGGGCG  -1.72
2. ATGAATGTGATTGTCTGTCATT  -1.58
3. TGCTCAGAGCTGACAGAGCCAC  -1.57
4. TGGAGATGCAGCAGCTAGGGTG  -1.53
5. TGGTAGCACACAGACTGGCAGC  -1.41
6. ATTCACAGCAATAGGGGCGGCA  -0.786
7. TAGGGTGGCAGCAGGTGGGCTG  -0.712
8. TGGATTCACAGCAATAGGGGCG  -0.512
9. TAACATATTTTAATGAATGTGA  -0.0651
10. TTAATGAATGTGATTGTCTGTC  0.0544
11. TTTAATGAATGTGATTGTCTGT  0.174
12. TTATATGAGATCATCACAGTTA  0.439
